Bioassay records (PubChem BioAssay)
Only some compounds are listed: those with a hit (about 18% of all), similar ones and a draw of the others.
TDP1 inh: inhibitors of human tyrosyl-DNA phosphodiesterase TDP1; Potency, µM (series often up to 130 µM), for the others: at the top dose activity change, negative = inhibition, usual class: inhibitors; 0.28% of 350,000 active; Q9NUW8; recombinant TDP1, AlphaScreen DNA substrate cleavage; further: potency means the concentration at half of the fitted maximal effect; nearly all actives have a fitted effect of over 40% in size
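Recombinant human Tdp1 (E. coli-expressed, 1 nM final) preincubated with compounds 15 min at room temperature, then 5'-biotin/3'-phosphotyrosine-FITC DNA substrate (15 nM final) added for 5 min. AlphaScreen beads (10 ug/ml final) added 10 min; cleavage lowers signal.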
CtBP-E1A blk: inhibitors of CtBP/E1A interaction; AlphaScreen GST-E1A/His-CtBP binding, 1536-well; stronger effect = lower value; 0.49% of 340,000 active; activity change, % (test concentration not listed); AID 651724; in the data active means activity change below about -65%; inconclusive means mostly about -30% to -63%
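Homogeneous bead-based format: GST-tagged E1A captured on glutathione donor beads, His-tagged CtBP on nickel acceptor beads; compounds precede bead addition by 2 h at 37 °C.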
TDP1 cell CPT: growth inhibition of DT40 Tdp1-/-;hTDP1 cells with camptothecin (screen for TDP1 inhibitors) | AID 686979 | Potency, µM (titrated, usually from 46.2 µM), inactives show at the highest dose activity change, negative = growth inhibition, most hits filed as inhibitors | chicken DT40 Tdp1-/-;hTDP1 cells + 20 nM CPT, ATP luminescence, 48 h | 12% of 420,000 active; further: potency means the concentration at half of the fitted maximal effect; nearly all actives have a fitted effect of over 55% in size
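Cell growth measured by CellTiter-Glo luminescence after a minimum 48 h, 37 C compound exposure with 20 nM CPT in Tdp1-knockout DT40 cells stably expressing hTDP1, seeded 400/well; qHTS titration format.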
IL1B secr inh: inhibitors of inflammasome signaling (IL-1 beta secretion) | THP-1 LPS/ATP IL-1B secretion, AlphaLISA, 16 h; stronger effect = lower value | activity change, % at 57.5 µM | 4.7% of 360,000 active | AID 743279; in the data active means activity change below about -50%; inconclusive means mostly about -30% to -49%
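THP-1 cells pretreated 1 hr with compounds (up to 57.5 uM final), then stimulated with LPS (250 ng/mL final) plus ATP (1.25 mM final); secreted IL-1B measured by AlphaLISA after 16 hr, decreased signal indicating inhibition.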
Six1-Eya2 blk: Six1/Eya2 interaction inhibition | Q15475+O00167 | 0.56% of 360,000 active | AlphaScreen GST-Six1/His-Eya2 binding, biochemical; stronger effect = lower value | activity change, % (test concentration not listed); in the data active means activity change below about -65%; inconclusive means mostly about -30% to -63%
Target sequence (O00167 whole entry, looked up): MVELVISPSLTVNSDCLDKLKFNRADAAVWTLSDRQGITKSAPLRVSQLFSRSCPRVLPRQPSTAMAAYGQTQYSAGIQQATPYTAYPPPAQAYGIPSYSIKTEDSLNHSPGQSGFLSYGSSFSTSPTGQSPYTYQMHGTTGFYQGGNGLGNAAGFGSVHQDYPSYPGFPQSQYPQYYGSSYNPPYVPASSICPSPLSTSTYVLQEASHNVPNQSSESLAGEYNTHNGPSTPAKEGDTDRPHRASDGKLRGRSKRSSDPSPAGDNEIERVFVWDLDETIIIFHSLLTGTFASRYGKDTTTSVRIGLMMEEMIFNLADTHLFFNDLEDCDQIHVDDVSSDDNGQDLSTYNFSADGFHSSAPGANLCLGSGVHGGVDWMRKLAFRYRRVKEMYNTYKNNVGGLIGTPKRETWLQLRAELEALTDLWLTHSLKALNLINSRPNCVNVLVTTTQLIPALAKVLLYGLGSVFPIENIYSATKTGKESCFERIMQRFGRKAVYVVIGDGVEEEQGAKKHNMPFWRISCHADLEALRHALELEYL
Target sequence (Q15475 whole entry, looked up): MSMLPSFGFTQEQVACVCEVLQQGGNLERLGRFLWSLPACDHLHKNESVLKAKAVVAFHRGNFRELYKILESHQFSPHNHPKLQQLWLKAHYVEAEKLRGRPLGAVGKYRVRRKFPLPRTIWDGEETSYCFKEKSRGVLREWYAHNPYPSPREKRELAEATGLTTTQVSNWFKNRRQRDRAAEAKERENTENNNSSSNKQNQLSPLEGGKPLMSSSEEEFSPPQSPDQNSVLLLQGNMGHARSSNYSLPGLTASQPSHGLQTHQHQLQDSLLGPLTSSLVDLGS
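AlphaScreen with GST-Six1 and His-Eya2 (5X mix: 250 nM and 500 nM), glutathione donor and nickel acceptor beads; buffer 50 mM Tris pH 8.0, 300 mM NaCl, 1 mM TCEP; 1 h at 37 C in the dark.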
TDP1 cell noCPT: qHTS for Inhibitors of human tyrosyl-DNA phosphodiesterase 1 (TDP1): qHTS in cells in absence of CPT. DT40 Tdp1-/- hTDP1 cells, no CPT, ATP luminescence, 48 h. Potency, µM (titrated, usually from 46.2 µM), without a hit: at the highest dose activity change, negative = growth inhibition, actives largely listed as inhibitors. 15% of 420,000 active. AID 686978, 2013; further: potency means the concentration at half of the fitted maximal effect; nearly all actives have a fitted effect of over 55% in size
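No-CPT arm: Tdp1-/-;hTDP1 DT40 cells (400/well) plus compounds, incubated ≥48 hr at 37 °C. Readout CellTiter-Glo luminescence.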
* hit, by the source's call; u = inconclusive; x = no result shown; [ ] = another dose, or the depositor's remark. Unless noted, the call rests on the fitted dose curve; in most records, active means well fitted curve in the direction sought with a large enough effect; inconclusive means small, poorly fitted or top-dose-only effect, or another doubt; inactive means no such curve, though single readings can be large; an effect the other way counts as inactive or inconclusive. On the % scale 0 is the no-effect control and ±100 the full control effect.

SMILES	TDP1 inh	CtBP-E1A blk	TDP1 cell CPT	IL1B secr inh	Six1-Eya2 blk	TDP1 cell noCPT
CCOc1cc(/C=C(\C#N)C(=O)Nc2cccc(C(=O)O)c2)ccc1OCc1ccccc1Cl	79µM*	u	u	-3	8	u
CC(=O)c1sc2c(c1OC(=O)c1ccc(Cl)cc1Cl)c(=O)n(-c1ccccc1)c(=S)n2-c1ccccc1	3%	x	u	-60*	-9	21µM*
Cc1ccccc1OCC(=O)NCC(c1ccc(Cl)cc1)N1CCCCC1 (centres undefined)	-2%	x	21µM*	x	x	13µM*
Cc1cccc(CCNc2ncnc3onc(-c4ccc(Cl)cc4)c23)c1	1%	x	u	x	x	18µM*
COc1ccc(C(CNC(=O)COc2ccccc2C)N2CCCCC2)cc1 (centres undefined)	4%	-23	21µM*	-6	5	16µM*
CCOC(=O)c1c(NC(=O)C2COc3ccccc3O2)sc(C(C)=O)c1C (centres undefined)	5%	-20	7.3µM*	-15	-3	6.5µM*
Nc1c(C(=O)NCc2ccco2)c2nc3ccccc3nc2n1CCc1ccccc1F	-1%	0	16µM*	-58*	2	u
Cc1ccc(CNC(=O)c2cc3c(=O)n(Cc4cccnc4)ccc3nc2C)cc1	8%	x	-14%	x	x	-20%
COc1ccc(C(=O)NCc2nnc(SCC(=O)NO)n2Cc2ccccc2)cc1	1%	10	18µM*	u	6	u
CCCN1CCN(C(=O)Cn2ncc3c4ccccc4n(Cc4cccc(Cl)c4)c3c2=O)CC1	8%	x	13µM*	x	x	12µM*
Cc1ccc(S(=O)(=O)N2CCCCC2CCNC(=O)C(=O)Nc2ccccc2F)cc1 (centres undefined)	0%	2	6.5µM*	67	3	5.8µM*
CC(C)(C)OC(=O)C[C@@H]1C/C=C\C[C@@H](CC(=O)N[C@@H](CO)Cc2ccccc2)C(=O)NC[C@@H](c2ccccc2)OC1=O	0%	x	23µM*	-3	1	u
Cn1nc2c3ccccc3n(Cc3ccc(F)cc3)c2nc1=S	4%	x	-29%	14	-8	u
CN(CC1COc2ccccc2O1)C(=O)CSc1ncnc2sccc12 (centres undefined)	2%	5	-20%	-16	10	-10%
C[C@@H]1CN([C@@H](C)CO)C(=O)c2cc(Br)cnc2O[C@H]1CN(C)C(=O)C1CCCCC1	x	-6	-12%	29	-18	-19%
CC(C)c1onc(C(=O)NCCc2ccccc2)c1[N+](=O)[O-]	-2%	1	21µM*	-12	9	u
COc1cccc(NC(=O)CSC2=Nc3ccccc3C3=NC(CCC(=O)NC4CCCCC4)C(=O)N23)c1 (centres undefined)	7%	x	u	x	x	u
O=C(Cc1ccccc1)N1CCC(c2nc(-c3ccc(F)cc3)no2)CC1	-2%	0	u	-13	-1	u
CCOC(=O)CNC(=O)COc1coc(CN2CCN(c3ccccc3F)CC2)cc1=O	-6%	1	2%	14	-18	17%
O=C(CC1C(=O)NCCN1Cc1ccccc1)NCCC1=CCCCC1 (centres undefined)	3%	-4	-11%	8	-3	-5%
CCc1nc(SCC(=O)N2CCCC2)c2ccccc2n1	2%	3	-1%	-94*	2	-10%
COc1ccc(C(=O)Nc2ccc(Cl)c(S(=O)(=O)N3CCOCC3)c2)cc1	-1%	u	u	-75*	u	u
Cc1ccc(Cl)cc1N1CCN(C(=O)CCn2c(=O)c3cccn3c3cccnc32)CC1	3%	x	9.2µM*	x	x	6.5µM*
C/C(=N\NC(=O)c1ccccc1OCCOc1ccccc1)c1ccccc1F	-1%	3	u	-65*	-2	16µM*
O=C(Nc1ccccc1N1CCOCC1)C1=NN(c2c(F)c(F)cc(F)c2F)C(=O)CC1	3%	7	u	28	3	u
SMILES	TDP1 inh	CtBP-E1A blk	TDP1 cell CPT	IL1B secr inh	Six1-Eya2 blk	TDP1 cell noCPT
Cc1ccccc1-n1nc(C)c2cc(C(=O)NCc3cccnc3)sc21	5%	-8	-27%	-3	-4	-21%
COc1ccc(NC(=O)N2CCCC2C(=O)NCc2ccc(C)cc2)cc1 (centres undefined)	1%	-10	-17%	19	16	3%
COc1ccc(N=C2C(=S)N(c3ccc(OC)cc3)C(=NS(=O)(=O)c3ccccc3)N2c2ccccc2)cc1	x	17	1.5µM*	-5	-20	1.5µM*
CCOC(=O)c1cc(-c2ccccc2)n(CCC(=O)Nc2ccc(C)cc2Cl)c1C	3%	x	u	x	x	u
O=C(/C=C/c1ccccc1)N1c2ccccc2Sc2ccc(C(F)(F)F)cc21	0%	-7	-9%	-1	7	-8%
COc1ccc(C(=O)Nc2ccccc2C(=O)N/N=C/c2cccc3ccccc23)cc1	4%	-9	21µM*	37	-15	16µM*
Cn1ccc2c(-c3ccc(C(=O)O)cc3)cc3c(c21)C1CCC3O1 (centres undefined)	x	6	-4%	18	0	-14%
Cc1cc(OCC(O)CN(CCO)CCO)ccc1Cl (centres undefined)	0%	6	-3%	-9	10	-9%
COc1cccc(CNc2ncnc3onc(C)c23)c1	-4%	x	13µM*	x	x	9.2µM*
Cc1ccc(S(=O)CCNC(=O)Cc2ccc(Cl)cc2)cc1 (centres undefined)	3%	3	-13%	-10	1	-4%
Cc1ccc(NCCC(=O)c2cccs2)cc1C	0%	-3	4.6µM*	-22	-27	5.8µM*
Cc1ccc(C(=O)c2cn(Cc3ccc(F)cc3)c3nc(C)ccc3c2=O)cc1	-3%	x	16µM*	x	x	23µM*
COc1ccccc1/C=N/Nc1cc(C)nc2ccc(C)cc12	x	-2	u	-22	-6	-25%
Cc1ccc(S(=O)(=O)N2CCOCC2)cc1NC(=O)CN(C)C1CCS(=O)(=O)C1 (centres undefined)	-1%	x	6%	0	0	2%
Cc1ccc(C)c(N2CCN(C(=O)c3cnc4c(-c5ccccc5)c(C)nn4c3C)CC2)c1	-3%	x	26µM*	x	x	u
O=C(COc1cccc2cccnc12)Nc1cccc(S(=O)(=O)N2CCCC2)c1	1%	-25	u	-29	-19	u
Cc1cccc(-c2c3c(=O)n(C)c(=O)n(C)c3c3nnc4ccccc4n23)c1	x	5	u	12	1	6.5µM*
CCOC(=O)c1cc(-c2ccco2)nc2c1c(C)nn2-c1ccccc1	2%	7	-15%	10	17	-16%
Cc1ccc2oc(=O)n(CCNC(=O)Nc3ccccc3Cl)c2c1	2%	x	18µM*	x	x	u
